The values below come from PubChem BioAssay.

The source made the active and inactive calls.

Assay [1] can be described thus: small molecules captured by biotinylated probe aFSTL3 – biochemical, small-molecule microarray, fluorescence 635/667, stem cell growth factor project, primary screen (AID 1064).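 Also: measures binding of the biotinylated anti-FSTL3 antibody to printed compounds.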 Particulars: higher = more signal.
The nature of assay [2]: binders from COS7 lysate, DM2A8 probe, primary screen, torsin A project, cell lysate, small-molecule microarray, fluorescence 635/667 (AID 1065). The conditions noted are these: higher = more signal, COS7 lysate expressing mutant human TOR1A.
Assay [3] is described as follows: small molecules captured by biotinylated probe aFGF2 – biochemical, small-molecule microarray, fluorescence 635/667, stem cell growth factor project, primary screen (AID 1067).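 Also: measures binding of biotinylated aFGF2 protein to printed compounds on slides; z-score merges feature fluorescence and signal-to-noise across triplicate slides.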 The conditions noted are these: higher = more signal.
A short description of assay [4]: small molecules captured by biotinylated probe aFGF10 – biochemical, small-molecule microarray, fluorescence 635/667, stem cell growth factor project, primary screen (AID 1071).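 Also: score merges 667 nm spot intensity and signal to noise from triplicate slides.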 The conditions noted are these: higher = more signal.
For assay [5], the target named is Neurogenic locus notch homolog protein 2 (Homo sapiens) (UniProt Q04721). The assay is described as follows: small molecules binding Notch2 protein – biochemical, small-molecule microarray, 635 nm fluorescence, stem cell growth factors, primary screen (AID 1073). Particulars: higher = more signal.
Assay [6] has as its target Pro-neuregulin-1, membrane-bound isoform (Homo sapiens) (UniProt Q02297). The assay is described as follows: small molecules binding neuregulin-1 protein – biochemical, small-molecule microarray, fluorescence 635/667, psychiatric disease protein project, primary screen (AID 1075).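 Also: score combines 667 nm spot fluorescence with signal to noise.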 The conditions noted are these: NRG1 binding, 635 nm fluorescence, higher = more signal.
The test system of assay [7] is Neuregulin-1 EGF-like domain. The assay is described as follows: small molecules binding NRG1 EGF domain – biochemical, small-molecule microarray, 635 nm fluorescence, primary screen (AID 1081).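 Also: binding of the protein to compounds printed on small-molecule microarray slides.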 The conditions noted are these: higher = more signal.
Assay [8] is described as follows: FRG1 expression reporter modulators in myotubes – cell-based, C2C12 myotubes, firefly/Renilla luciferase, luminescence, FRG1 inhibition for FSHD, primary screen (AID 1084). Particulars: FRG1 promoter luciferase, higher = more signal, called active from +8 up or from −8 down.
The nature of assay [9]: small molecules captured by biotinylated probe aFST – biochemical, small-molecule microarray, fluorescence 635/667, stem cell growth factor project, primary screen (AID 1086).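 Also: score merges 667 nm fluorescence with signal-to-noise of each printed compound spot.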 Particulars: higher = more signal.
Assay [10] is described as follows: binders of probe aHhip on microarray, primary screen, stem cell growth factor project, biochemical, small-molecule microarray, fluorescence 635/667 (AID 1087).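 Also: score merges spot fluorescence at 667nm with spot signal to noise ratio.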 The conditions noted are these: higher = more signal.
For assay [11], the system named is PRMT1 (protein arginine N-methyltransferase 1). The experiment in a line: small molecules binding arginine methyltransferase PRMT1 – biochemical, small-molecule microarray, 635 nm fluorescence, primary screen (AID 1088).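 Also: binding of Prmt1 protein to compounds spotted on small-molecule microarray slides.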 The conditions noted are these: higher = more signal.
Assay [12] in a line: growth effects on S. cerevisiae YJM789 – YJM789 clinical isolate, OD600, 24 h, basal, primary screen (AID 1089).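 Also: growth of clinical yeast isolate S. cerevisiae YJM 789 seeded 1000 cells per well; test concentration not given here.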 Particulars: higher = more signal, called active from +8 up or from −8 down.
Assay [13] is described as follows: S. pombe growth modifiers, basal conditions – strain 972, OD600, 24 h, no modulator, primary screen (AID 1090).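 Also: basal condition with compound alone and no growth modifier present; test concentration not given here.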 Particulars: S. pombe 972 growth, higher = more signal, called active from +8 up or from −8 down.
Assay [14] is described as follows: budding yeast growth modifiers under rapamycin – strain BY4716, OD600, 96 h, primary screen (AID 1091). Also: test concentration not given here. The conditions noted are these: S. cerevisiae BY4716 + rapamycin, higher = more signal, called active from +8 up or from −8 down.
Assay [15] deals with Torsin-1A-interacting protein 2 (Homo sapiens) (UniProt Q8NFQ8). The assay is described as follows: small molecules binding lysate-expressed LULL1 – cell lysate, human LULL1 lysate, 635/667 nm fluorescence, primary screen (AID 1092).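 Also: probe is lysate of COS7 cells overexpressing human LULL1; score merges per-feature 667 nm fluorescence with signal-to-noise.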 The conditions noted are these: small-molecule microarray, hLULL1 lysate binding, 635 nm fluorescence; higher = more signal.
The nature of assay [16]: optical density change of DRC41 E. coli – strain DRC41, OD650, 24 h, E. coli filamentation project, primary screen (AID 1093).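 Also: MC1000 strain lacking acrAB efflux and sulA so SOS filamentation is blocked; test concentration not given here.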 Particulars: E. coli DRC41 growth, higher = more signal, called active from +8 up or from −8 down.
A short description of assay [17]: probe aLefty2 binding to arrayed compounds – biochemical, biotinylated probe, 635/667 nm fluorescence, primary screen (AID 1094).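 Also: score merges spot fluorescence near 667 nm with spot signal-to-noise ratio.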 Particulars: small-molecule microarray, higher = more signal.
Assay [18] concerns Noggin (protein binding on small-molecule microarray). The experiment in a line: small molecules binding Noggin protein – biochemical, 635/667 nm fluorescence, primary screen (AID 1095).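 Also: score merges 667 nm feature fluorescence with signal to noise over triplicate slides.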 Particulars: 635 nm fluorescence, higher = more signal.
Assay [19] deals with Neurogenic locus notch homolog protein 3 (Homo sapiens) (UniProt Q9UM47). The experiment in a line: small molecules binding NOTCH3 protein – biochemical, 635/667 nm fluorescence, primary screen (AID 1096). The conditions noted are these: small-molecule microarray, 635 nm fluorescence, higher = more signal.
Assay [20] can be described thus: probe aEGFR binding to arrayed compounds – biochemical, biotinylated probe, 635/667 nm fluorescence, primary screen (AID 1097).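 Also: probe is a biotinylated anti-EGFR antibody binding compounds printed on slides; score combines fluorescence near 667 nm and signal to noise of each spot.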 The conditions noted are these: small-molecule microarray, higher = more signal.

Chain of Pro-neuregulin-1, membrane-bound isoform (Homo sapiens) (Q02297 whole entry, looked up, the tested form may be a part, canonical isoform): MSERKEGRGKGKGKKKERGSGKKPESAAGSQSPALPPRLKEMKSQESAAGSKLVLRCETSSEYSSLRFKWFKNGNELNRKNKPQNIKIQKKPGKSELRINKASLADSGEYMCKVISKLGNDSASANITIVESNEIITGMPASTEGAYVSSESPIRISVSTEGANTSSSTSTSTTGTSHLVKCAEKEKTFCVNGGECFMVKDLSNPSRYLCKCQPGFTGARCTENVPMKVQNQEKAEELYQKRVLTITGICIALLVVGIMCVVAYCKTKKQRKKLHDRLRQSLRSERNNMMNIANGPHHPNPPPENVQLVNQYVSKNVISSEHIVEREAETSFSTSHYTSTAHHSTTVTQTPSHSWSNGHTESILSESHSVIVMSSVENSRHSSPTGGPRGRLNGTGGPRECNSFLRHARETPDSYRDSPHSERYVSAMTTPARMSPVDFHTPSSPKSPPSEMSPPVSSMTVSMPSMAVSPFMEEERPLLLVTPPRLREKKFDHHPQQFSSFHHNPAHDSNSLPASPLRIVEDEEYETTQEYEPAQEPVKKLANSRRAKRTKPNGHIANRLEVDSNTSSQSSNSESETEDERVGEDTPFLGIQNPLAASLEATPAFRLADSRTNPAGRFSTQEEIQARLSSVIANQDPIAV
Chain of Neurogenic locus notch homolog protein 2 (Homo sapiens) (Q04721 whole entry, looked up, canonical isoform): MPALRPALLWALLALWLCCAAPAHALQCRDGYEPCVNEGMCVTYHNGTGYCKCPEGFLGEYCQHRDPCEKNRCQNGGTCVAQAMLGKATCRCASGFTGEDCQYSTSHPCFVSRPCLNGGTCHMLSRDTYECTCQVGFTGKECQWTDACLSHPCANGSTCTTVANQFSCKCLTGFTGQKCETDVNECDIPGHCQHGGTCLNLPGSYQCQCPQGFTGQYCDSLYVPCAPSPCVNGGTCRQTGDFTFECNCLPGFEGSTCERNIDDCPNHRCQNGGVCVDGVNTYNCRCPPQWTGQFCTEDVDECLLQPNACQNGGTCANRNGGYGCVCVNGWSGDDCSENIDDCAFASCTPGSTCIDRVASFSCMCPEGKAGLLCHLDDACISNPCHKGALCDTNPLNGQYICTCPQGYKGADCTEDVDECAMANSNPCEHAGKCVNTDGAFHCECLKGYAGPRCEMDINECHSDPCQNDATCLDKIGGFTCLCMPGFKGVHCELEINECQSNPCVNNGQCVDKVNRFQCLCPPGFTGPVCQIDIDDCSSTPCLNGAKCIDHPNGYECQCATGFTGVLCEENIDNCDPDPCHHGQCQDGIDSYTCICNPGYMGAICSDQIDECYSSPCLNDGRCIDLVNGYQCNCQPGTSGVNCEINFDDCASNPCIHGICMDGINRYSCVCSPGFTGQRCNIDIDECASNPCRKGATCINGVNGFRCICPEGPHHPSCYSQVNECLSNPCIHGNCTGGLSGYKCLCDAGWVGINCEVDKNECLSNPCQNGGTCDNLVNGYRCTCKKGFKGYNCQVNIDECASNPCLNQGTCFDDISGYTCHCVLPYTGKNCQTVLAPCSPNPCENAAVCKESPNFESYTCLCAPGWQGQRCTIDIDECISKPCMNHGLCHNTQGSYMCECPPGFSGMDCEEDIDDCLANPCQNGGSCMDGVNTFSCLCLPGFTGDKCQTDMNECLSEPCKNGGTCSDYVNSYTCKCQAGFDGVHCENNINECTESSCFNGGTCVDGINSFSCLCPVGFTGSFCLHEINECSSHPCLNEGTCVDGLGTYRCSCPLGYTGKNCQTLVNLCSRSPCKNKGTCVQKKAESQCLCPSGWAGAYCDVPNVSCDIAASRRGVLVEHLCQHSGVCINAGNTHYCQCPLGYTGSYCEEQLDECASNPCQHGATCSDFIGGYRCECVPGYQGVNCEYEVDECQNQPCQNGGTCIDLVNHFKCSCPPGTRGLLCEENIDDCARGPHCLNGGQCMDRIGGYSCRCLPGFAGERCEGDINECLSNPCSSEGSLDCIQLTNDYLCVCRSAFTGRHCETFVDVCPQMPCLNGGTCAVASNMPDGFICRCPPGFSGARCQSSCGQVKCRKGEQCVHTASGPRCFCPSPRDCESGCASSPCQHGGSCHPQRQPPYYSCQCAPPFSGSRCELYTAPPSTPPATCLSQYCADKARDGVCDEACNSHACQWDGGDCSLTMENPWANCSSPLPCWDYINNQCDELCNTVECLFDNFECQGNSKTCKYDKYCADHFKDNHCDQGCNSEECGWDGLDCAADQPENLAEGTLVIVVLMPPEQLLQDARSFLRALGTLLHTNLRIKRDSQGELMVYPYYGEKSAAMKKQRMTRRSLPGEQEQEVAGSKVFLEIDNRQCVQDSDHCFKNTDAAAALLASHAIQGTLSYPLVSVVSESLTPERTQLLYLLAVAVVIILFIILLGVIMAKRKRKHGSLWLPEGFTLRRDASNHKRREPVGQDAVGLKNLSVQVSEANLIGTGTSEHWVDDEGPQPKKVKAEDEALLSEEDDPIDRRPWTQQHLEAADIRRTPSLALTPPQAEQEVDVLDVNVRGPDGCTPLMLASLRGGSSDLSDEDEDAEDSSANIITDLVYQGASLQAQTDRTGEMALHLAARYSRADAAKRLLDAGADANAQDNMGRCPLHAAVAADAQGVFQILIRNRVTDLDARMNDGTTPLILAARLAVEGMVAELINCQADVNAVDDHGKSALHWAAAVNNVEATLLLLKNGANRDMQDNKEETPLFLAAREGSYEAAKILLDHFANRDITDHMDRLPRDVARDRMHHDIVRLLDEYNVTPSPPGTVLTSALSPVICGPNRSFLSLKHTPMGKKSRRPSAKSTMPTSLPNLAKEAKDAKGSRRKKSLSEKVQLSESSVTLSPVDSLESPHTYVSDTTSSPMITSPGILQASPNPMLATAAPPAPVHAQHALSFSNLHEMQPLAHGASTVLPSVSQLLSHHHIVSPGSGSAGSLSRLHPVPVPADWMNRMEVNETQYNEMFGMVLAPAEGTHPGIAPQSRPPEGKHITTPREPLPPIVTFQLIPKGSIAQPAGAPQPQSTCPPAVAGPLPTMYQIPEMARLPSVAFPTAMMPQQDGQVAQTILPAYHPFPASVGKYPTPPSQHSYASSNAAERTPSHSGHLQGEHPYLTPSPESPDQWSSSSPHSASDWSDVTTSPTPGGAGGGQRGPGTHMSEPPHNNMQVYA
Chain of Torsin-1A-interacting protein 2 (Homo sapiens) (Q8NFQ8 whole entry, looked up): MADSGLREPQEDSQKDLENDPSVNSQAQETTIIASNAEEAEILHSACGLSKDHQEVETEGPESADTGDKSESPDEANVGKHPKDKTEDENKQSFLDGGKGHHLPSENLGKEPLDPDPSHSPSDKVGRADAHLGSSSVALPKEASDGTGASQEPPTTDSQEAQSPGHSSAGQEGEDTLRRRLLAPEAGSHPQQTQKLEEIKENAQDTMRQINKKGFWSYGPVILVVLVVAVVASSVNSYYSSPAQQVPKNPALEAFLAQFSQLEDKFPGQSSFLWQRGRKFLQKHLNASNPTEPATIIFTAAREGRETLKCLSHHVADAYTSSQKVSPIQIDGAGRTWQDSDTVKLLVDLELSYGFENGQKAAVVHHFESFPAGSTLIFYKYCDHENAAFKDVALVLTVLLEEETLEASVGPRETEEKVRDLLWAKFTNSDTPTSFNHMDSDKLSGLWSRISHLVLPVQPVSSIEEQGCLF

In the case of `Cn1c(=O)n2n(c1=O)[C@H]1[C@H](O)[C@@H]3O[C@@H]3C(=O)[C@H]1CC2`, the composite z-score in [1] was -0.439; in [2], 0.197; in assay [3], -0.128; in assay [4] it was 0.355; in assay [5], 0.584; in assay [6], -0.208. In addition, the composite z-score is 0.712 in assay [7]; 0.95 in assay [9]; 0.0053 in [10]; -0.261 in [11]; 0.485 in [15]; -0.13 in assay [17]. Besides, the figures for the composite z-score in assay [18], in assay [19] and in assay [20] were 0.457, 0.557 and -0.0508, respectively. The z-score in assay [8] was 0.101 (inactive); in assay [12], 0.954 (inactive); in assay [13], 0.595 (inactive); in assay [14], 0.672 (inactive); in assay [16] it was 0.442 (inactive).

`C#CCCCON=C1C[C@@H](O)[C@@H](O)[C@@H]2[C@@H]3C(=O)N(Cc4ccccc4)C(=O)[C@@H]3CC[C@@H]12`: the composite z-score was -0.19 in assay [1]; 0.421 in [2]; -0.0887 in assay [3]; 0.0443 in [4]; 0.181 in [5]; 0.0645 in assay [6]. The composite z-score in [7] was -0.816; in [9], 0.53; in [10], 0.0176; in [11], -0.526; in [15] it was -0.569; in assay [17] it was -0.0409. Besides, the composite z-score in [18] is 0.224; in assay [19], 0.0798; in [20], -0.14. Also, the z-score in [8] was -0.211 (inactive); in assay [12], -0.956 (inactive); in assay [13], -0.351 (inactive); in assay [14] it was -1.61 (inactive); in assay [16] it was 0.49 (inactive).

Regarding `O=C1C=C[C@@H](O)[C@@H]2[C@@H]3C(=O)N(C[C@@H]4CCCO4)C(=O)[C@@H]3CC[C@@H]12`, the composite z-score in [1] is -0.518; in assay [2] it was 0.0078; in assay [3], -0.103; in [4] it was 0.458; in [5] it was 0.141; in [6] it was -0.0326. Also, the composite z-score in assay [7] is 0.691; in assay [9] it was 0.041; in [10], -0.136; in [11], -0.168; in [15], 0.276; in assay [17], -0.139. For the same compound, the composite z-score in assay [18] was 0.54; in assay [19], 0.541; in [20], -0.0208. Also, the z-score in [8] was -0.241 (inactive); in assay [12] it was 0.026 (inactive); in assay [13], -0.479 (inactive); in [14], 0.818 (inactive); in assay [16] it was 0.656 (inactive).

For `C[C@H]1CC[C@H]2C(=O)OC(CO)CN2[C@@H]1c1ccc(Br)cc1` (stereo not given in full), the composite z-score is -0.321 in assay [1]; 0.414 in assay [2]; -0.145 in assay [3]; -0.0786 in assay [4]; -0.453 in [5]; -0.365 in [6]. The composite z-score in assay [7] was 0.374; in assay [9], -0.104; in [10] it was -0.0645; in assay [11] it was 0.14; in [15], -0.467; in assay [17], -0.236. The composite z-score in assay [18] was 0.0982; in assay [19] it was -0.0249; in assay [20], -0.145. The z-score in assay [8] was -0.761 (inactive); in [12] it was -0.276 (inactive); in assay [13], -0.315 (inactive); in assay [14] it was 0.603 (inactive); in assay [16] it was 0.458 (inactive).

As to `CCOC(=O)[C@H](CC(C)C)NC(=O)CCC1CC(OC(=O)NCc2ccc3c(c2)OCO3)CC2(CCCC(COC(=O)NCCCN3CCCC3=O)O2)O1` (stereo not given in full), the composite z-score was -0.303 in [1]; 0.322 in [2]; -0.087 in assay [3]; 0.706 in assay [4]; 0.99 in assay [5]; 0.817 in [6]. Besides, the composite z-score is 0.984 in assay [7]; 0.465 in [9]; -0.0645 in assay [10]; 1.49 in assay [11]; 1.94 in [15]; -0.166 in assay [17]. Moreover, the figures for the composite z-score in assay [18], in assay [19] and in [20] were 1.36, 1.04 and -0.0271, respectively. The z-score in [8] was 0.584 (inactive); in assay [12], -0.0618 (inactive); in assay [13], 0.162 (inactive); in [14], -0.474 (inactive); in assay [16], 0.485 (inactive).
